# In PubChem BioAssay (EPA / NIEHS):
# Inconclusive results are not listed. Calls of active or inactive are those of the source. The calls were made as follows: active = hit-call score of the fitted dose curve at least 0.9, where 1 is the maximum; inconclusive = response in the unintended direction; inactive = score below 0.9.
# How the values were obtained:
# [1] = target: rat Neurokinin-3 Receptor (NK3), Tacr3 (gene 24808) (UniProt P16177); test: NVS_GPCR_rNK3: NovaScreen (NVS) G Protein-Coupled Receptor Assay for rat Neurokinin-3 Receptor (NK3) (AID 2283310)
# Outline: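 Filter-based radioligand displacement on rat cortex membrane preparations, read by scintillation 2 h post-dose. Chemicals first tested in duplicate at 25 uM; actives followed up in concentration series with a 50 uM maximum.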
# [2] = target: rat Vasopressin 1 Receptor (V1), Avpr1a (gene 25107) (UniProt P30560); test: NVS_GPCR_rV1: NovaScreen (NVS) G Protein-Coupled Receptor Assay for rat Vasopressin 1 Receptor (V1) (AID 2283316)
# Outline: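 Concentration-response up to 50 uM for chemicals passing a threshold such as 30% inhibition in an initial duplicate 25 uM screen. Displacement of radioligand from rat liver membranes measured after 1.5 h by filtration and scintillation.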
# [3] = target: rat Somatostatin Receptor (SST), Sstr1 (gene 25033) (UniProt P28646); test: NVS_GPCR_rSST: NovaScreen (NVS) G Protein-Coupled Receptor Assay for rat Somatostatin Receptor (SST) (AID 2283314)
# Outline: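 Single-concentration duplicate screen (25 uM), then concentration-response up to 50 uM for chemicals passing a threshold such as 30% inhibition. Membranes came from rat forebrain. Binding was measured 1 h post-dose by filter radiodetection and scintillation, relative to DMSO.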
# [4] = target: Voltage-dependent N-type calcium channel subunit alpha-1B (Rattus norvegicus) (UniProt Q02294); test: NVS_IC_rCaChN: NovaScreen (NVS) Ion Channel Assay for rat Calcium Channel, Type N (CaChN) (AID 2283317)
# [5] = target: human Neonicotinoid receptor (NNR), CHRNA2 (gene 1135) (UniProt Q15822); test: NVS_LGIC_hNNR_NBungSens: NovaScreen (NVS) Ligand-Gated Ion Channel Assay for human Neonicotinoid receptor (NNR) (AID 2283313)
# Description: (§1) NVS_LGIC_hNNR_NBungSens is a biochemical, single-readout assay that uses extracted gene-proteins from Human neuroblastoma membrane cells in a tissue-based cell-free assay. Measurements were taken 2 hours after chemical dosing in a 48-well plate.NVS_LGIC_hNNR_NBungSens is one of one assay component(s) measured or calculated from the NVS_LGIC_hNNR_NBungSens assay. It is designed to make measurements of radioligand binding, a form of binding reporter, as detected with scintillation counting signals by Filter-based radiodetection technology.Data from the assay component NVS_LGIC_hNNR_NBungSens was analyzed into 1 assay endpoint. This assay endpoint, NVS_LGIC_hNNR_NBungSens, was analyzed in the positive analysis fitting direction relative to DMSO as the negative control and baseline of activity. Using a type of binding reporter, loss-of-signal activity can be used to understand changes in the binding as they relate to the gene CHRNA2. Furthermore, this assay endpoint can be referred to as a primary readout, because the performed assay has only produced 1 assay endpoint. To generalize the intended target to other relatable targets, this assay endpoint is annotated to the ion channel intended target family, where the subfamily is ligand-gated ion channel. […]
# [6] = target: rat Neonicotinoid receptor (NNR), Chrna7 (gene 25302) (UniProt Q05941); test: NVS_LGIC_rNNR_BungSens: NovaScreen (NVS) Ligand-Gated Ion Channel Assay for rat Neonicotinoid receptor (NNR) (AID 2283315)
# Description: as §1, with “NVS_LGIC_rNNR_BungSens” for “NVS_LGIC_hNNR_NBungSens”, “Rat cortical membranes” for “Human neuroblastoma membrane cells”, “2.5” for “2”, “plate.NVS_LGIC_rNNR_BungSens” for “plate.NVS_LGIC_hNNR_NBungSens”, “NVS_LGIC_rNNR_BungSens,” for “NVS_LGIC_hNNR_NBungSens,”, “Chrna7.” for “CHRNA2.”
# [7] = target: rat Opioid Receptor, Non-selective Sodium (Na+) Binding, Oprm1 (gene 25601) (UniProt P33535); test: NVS_GPCR_rOpiate_NonSelectiveNa: NovaScreen (NVS) G Protein-Coupled Receptor Assay for rat Opioid Receptor, Non-selective Sodium (Na+) Binding (AID 2283311)
# Outline: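 Filtration radioligand binding on rat forebrain membrane preparations, read 1.5 h after dosing. Single-concentration 25 µM primary screen in duplicate, followed by singleton concentration series to 50 µM max for actives; DMSO baseline.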
# [8] = target: rat Opioid Receptor, Non-selective Binding, Oprm1 (gene 25601) (UniProt P33535); test: NVS_GPCR_rOpiate_NonSelective: NovaScreen (NVS) G Protein-Coupled Receptor Assay for rat Opioid Receptor, Non-selective Binding (AID 2283318)
# Outline: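 Filter-based radioligand displacement using rat forebrain membrane preparations, measured 1.5 h post-dosing. Single-concentration duplicate screen at 25 uM, follow-up in concentration series; activity taken as signal loss relative to DMSO.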
# NCBI gene 24521 = test: NVS_IC_rKATPCh: NovaScreen (NVS) Ion Channel Assay for rat Potassium Channel, ATP-Sensitive (KATPCh) (AID 2283319)
# Outline: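 Primary duplicate screen at 25 uM, then singleton concentration series to 50 uM maximum, in a rat cortex membrane radioligand displacement assay. Binding measured by filtration and scintillation 2 h post-dose; DMSO baseline.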
# rat Opioid Receptor, Non-selective Sodium (Na+) Binding, Oprm1 (gene 25601), sequence (P33535 whole entry, looked up): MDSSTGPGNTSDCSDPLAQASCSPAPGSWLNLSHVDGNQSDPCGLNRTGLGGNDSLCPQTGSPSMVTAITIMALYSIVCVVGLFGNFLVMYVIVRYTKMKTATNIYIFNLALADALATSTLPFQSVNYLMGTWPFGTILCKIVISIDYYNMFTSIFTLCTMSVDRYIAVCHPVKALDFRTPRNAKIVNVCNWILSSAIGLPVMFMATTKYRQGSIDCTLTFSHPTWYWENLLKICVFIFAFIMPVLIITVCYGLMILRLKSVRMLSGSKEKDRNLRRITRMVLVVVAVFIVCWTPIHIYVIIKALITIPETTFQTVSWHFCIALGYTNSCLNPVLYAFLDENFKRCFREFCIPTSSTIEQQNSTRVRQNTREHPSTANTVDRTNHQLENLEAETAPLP
# rat Neurokinin-3 Receptor (NK3), Tacr3 (gene 24808), sequence (P16177 whole entry, looked up): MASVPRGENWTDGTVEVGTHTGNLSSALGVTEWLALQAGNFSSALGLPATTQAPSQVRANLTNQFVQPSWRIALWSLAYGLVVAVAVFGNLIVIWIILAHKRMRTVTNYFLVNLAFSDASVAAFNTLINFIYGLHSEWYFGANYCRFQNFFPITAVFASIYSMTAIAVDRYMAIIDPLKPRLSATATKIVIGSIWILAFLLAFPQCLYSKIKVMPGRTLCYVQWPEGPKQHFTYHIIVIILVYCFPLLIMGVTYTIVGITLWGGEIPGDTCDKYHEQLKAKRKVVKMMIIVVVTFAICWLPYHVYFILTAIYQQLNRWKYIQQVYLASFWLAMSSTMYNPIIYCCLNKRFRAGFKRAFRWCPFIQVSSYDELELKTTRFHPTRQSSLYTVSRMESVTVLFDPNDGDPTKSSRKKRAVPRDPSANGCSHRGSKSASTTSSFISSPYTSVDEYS
# rat Somatostatin Receptor (SST), Sstr1 (gene 25033), sequence (P28646 whole entry, looked up): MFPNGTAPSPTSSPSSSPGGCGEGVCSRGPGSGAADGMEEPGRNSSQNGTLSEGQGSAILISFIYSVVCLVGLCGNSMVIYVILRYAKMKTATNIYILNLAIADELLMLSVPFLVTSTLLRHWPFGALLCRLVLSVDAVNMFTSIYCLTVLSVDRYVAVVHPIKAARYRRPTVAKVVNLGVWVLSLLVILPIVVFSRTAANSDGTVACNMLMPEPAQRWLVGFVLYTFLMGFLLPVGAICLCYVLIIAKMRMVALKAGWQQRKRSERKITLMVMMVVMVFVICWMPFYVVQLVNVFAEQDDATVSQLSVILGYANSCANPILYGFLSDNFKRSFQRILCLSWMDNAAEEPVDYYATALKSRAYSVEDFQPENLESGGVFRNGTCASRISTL
# rat Opioid Receptor, Non-selective Binding, Oprm1 (gene 25601), sequence (P33535 whole entry, looked up): as the sequence (P33535 whole entry, looked up) above
# rat Neonicotinoid receptor (NNR), Chrna7 (gene 25302), sequence (Q05941 whole entry, looked up): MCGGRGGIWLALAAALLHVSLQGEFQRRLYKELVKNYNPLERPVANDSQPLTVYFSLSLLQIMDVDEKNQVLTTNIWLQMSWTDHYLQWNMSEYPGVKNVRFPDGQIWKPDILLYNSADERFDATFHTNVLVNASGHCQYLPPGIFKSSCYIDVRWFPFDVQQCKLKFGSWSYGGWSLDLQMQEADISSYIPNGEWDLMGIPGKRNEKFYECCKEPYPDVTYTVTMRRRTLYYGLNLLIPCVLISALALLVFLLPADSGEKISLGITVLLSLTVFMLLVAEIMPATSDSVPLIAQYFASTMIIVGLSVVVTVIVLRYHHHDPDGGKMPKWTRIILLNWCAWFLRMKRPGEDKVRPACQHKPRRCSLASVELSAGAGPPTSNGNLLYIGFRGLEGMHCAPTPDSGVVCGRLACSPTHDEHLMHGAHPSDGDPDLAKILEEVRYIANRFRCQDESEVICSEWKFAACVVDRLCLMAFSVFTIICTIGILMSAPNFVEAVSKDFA
# human Neonicotinoid receptor (NNR), CHRNA2 (gene 1135), sequence (Q15822 whole entry, looked up): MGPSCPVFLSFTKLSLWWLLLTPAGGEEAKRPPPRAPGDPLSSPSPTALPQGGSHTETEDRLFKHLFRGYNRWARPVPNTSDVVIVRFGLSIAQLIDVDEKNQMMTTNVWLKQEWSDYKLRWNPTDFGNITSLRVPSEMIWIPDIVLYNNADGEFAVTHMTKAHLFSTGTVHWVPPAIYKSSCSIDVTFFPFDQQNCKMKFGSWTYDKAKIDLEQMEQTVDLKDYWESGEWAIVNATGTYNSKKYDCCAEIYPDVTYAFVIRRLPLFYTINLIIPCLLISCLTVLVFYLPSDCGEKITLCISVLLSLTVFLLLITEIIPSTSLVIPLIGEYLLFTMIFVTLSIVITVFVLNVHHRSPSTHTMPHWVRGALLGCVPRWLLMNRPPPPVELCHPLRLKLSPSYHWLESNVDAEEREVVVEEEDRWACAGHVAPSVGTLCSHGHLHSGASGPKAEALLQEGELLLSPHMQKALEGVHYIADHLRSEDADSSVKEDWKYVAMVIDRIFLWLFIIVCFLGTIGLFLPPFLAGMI
# rat Vasopressin 1 Receptor (V1), Avpr1a (gene 25107), sequence (P30560 whole entry, looked up): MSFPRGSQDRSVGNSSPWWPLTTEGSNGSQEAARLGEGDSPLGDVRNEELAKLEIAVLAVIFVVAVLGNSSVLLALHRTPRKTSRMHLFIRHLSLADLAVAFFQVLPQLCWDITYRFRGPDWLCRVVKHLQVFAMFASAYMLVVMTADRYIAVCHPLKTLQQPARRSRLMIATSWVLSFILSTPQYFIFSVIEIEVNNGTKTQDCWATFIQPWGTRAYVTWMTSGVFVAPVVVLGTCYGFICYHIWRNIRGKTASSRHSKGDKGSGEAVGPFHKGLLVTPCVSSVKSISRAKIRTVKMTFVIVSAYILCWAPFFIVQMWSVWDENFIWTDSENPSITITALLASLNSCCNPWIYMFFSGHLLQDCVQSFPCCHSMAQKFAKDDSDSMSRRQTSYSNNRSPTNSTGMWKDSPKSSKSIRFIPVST
compound,measurement,setting,value
CCC(C)(CC)c1cc(NC(=O)c2c(OC)cccc2OC)on1,outcome,[1],inactive
same,AC50,[2],2.57 µM (active)
ClC1=C(Cl)[C@]2(Cl)[C@@H]3[C@@H]4C[C@@H]([C@H]5O[C@@H]45)[C@@H]3[C@@]1(Cl)C2(Cl)Cl,AC50,[3],10.6 µM (active)
CCCCCCCCCc1ccc(O)cc1,outcome,[1],inactive
same,outcome,[4],inactive
O=C(N[C@H]1CN2CCC1CC2)c1cc2ccoc2cn1,AC50,[5],17.7 µM (active)
same,AC50,[6],0.0114 µM (active)
same,outcome,[4],inactive
CCOP(=S)(OCC)SCSC(C)(C)C,outcome,[6],inactive
C[C@]12CCC(=O)C=C1CC[C@@H]1[C@@H]2CC[C@]2(C)C(=O)CC[C@@H]12,outcome,[7],inactive
same,AC50,[3],17.6 µM (active)
same,outcome,[8],inactive
Cc1cc(O)ccc1Cl,outcome,NCBI gene 24521,inactive
ClC1=C(Cl)[C@]2(Cl)[C@@H]3[C@H]4C[C@H]([C@@H]5O[C@H]45)[C@@H]3[C@@]1(Cl)C2(Cl)Cl,AC50,[3],9.78 µM (active)
same,outcome,[4],inactive
O=C(NC(=O)c1c(F)cccc1F)Nc1cc(Cl)c(OC(F)(F)C(F)F)c(Cl)c1,outcome,[7],inactive
CCC(C)(c1ccc(O)cc1)c1ccc(O)cc1,AC50,[7],25 µM (active)
same,AC50,[8],15.6 µM (active)
CCC(=O)O[C@H]1CC[C@H]2[C@@H]3CCC4=CC(=O)CC[C@]4(C)[C@H]3CC[C@]12C,outcome,[1],inactive
same,outcome,[4],inactive
Clc1ccc(C(c2ccccc2Cl)C(Cl)(Cl)Cl)cc1 (centres undefined),outcome,[4],inactive
Cc1cc2c3c(c1)C(c1ccccc1)=N[C@@H](NC(=O)c1ccncc1)C(=O)N3CC2,AC50,[1],0.073 µM (active)
same,outcome,[7],inactive
Oc1ccc(C(c2ccc(O)cc2)(C(F)(F)F)C(F)(F)F)cc1,AC50,[7],25 µM (active)
